This is an account of results in PubChem BioAssay (NCATS).

“And” between values parts separate entries of the source, which are not always exact repeats. Identical values can stand only once. Inconclusive results are not listed. The source made the active and inactive calls. Unless noted, calls come from the whole dose curve; as a rule, active = well fitted curve in the direction sought with a large enough effect; inconclusive = small, poorly fitted or top-dose-only effect, or another doubt; inactive = no such curve, though single readings can be large; an effect the other way counts as inactive or inconclusive.

Experiment [1] in a line: qHTS Assay for Lipid Storage Modulators (AID 1519; calls by dose curve; for activity change, negative = inhibition: % is set by controls: 0 for no effect and ±100 for the full control effect). The note with it: Drosophila S3 cells, BODIPY lipid droplet/cell ratio, laser cytometry, cells loaded with oleic acid. In outline: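 Cells seeded at 5,000 per well were treated with compounds over a concentration series and loaded with oleic acid (400 uM, as added). Lipid droplet fluorescence (488 nm excitation, 500-530 nm channel) was read by laser-scanning cytometry and normalized to 20 uM Triacsin C.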
For orientation: Quantitative high-throughput screening tests each substance at several concentrations.

Experiment [2] can be described thus: Cell Viability - LYMP2-023 (AID 975).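 Note: cellular ATP measured by luciferase luminescence as viability proxy; cells exposed to compound for 24 hours at 37 °C; plate controls were DMSO only for no effect and 92 µM tetraoctylammonium bromide control for full effect; nearly all actives have a fitted effect of over 55% in size.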 In outline: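 Concentration-dependent drop in intracellular ATP measures acute cytotoxicity in a human lymphoblastoid line treated for 24 hours in complete culture medium. AC50 values are taken from Hill-equation fits of qHTS data.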
A short description of experiment [3]: Cell Viability - LYMP2-025 (AID 976).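 Note: cells exposed to compound for 24 h at 37 °C; plate controls were DMSO only for no effect and tetraoctylammonium bromide control for full effect.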 The essentials: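 In qHTS format, LYMP2-025 lymphoblastoid cells in complete culture medium received compound for 24 hr; ATP-based CellTiter-Glo signal gave viability, with AC50 derived by Hill equation.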
The nature of experiment [4]: Cell Viability - LYMP2-010 (AID 981).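 Note: cells exposed to compound for 24 hours at 37 °C; nearly all actives have a fitted effect of over 55% in size.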 Note: potency is the fitted concentration of half-maximal effect. The essentials: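 Acute toxicity is scored as a concentration-dependent loss of cellular ATP in human lymphoblastoid cells after 24 hr compound exposure in complete medium. Tetraoctylammonium bromide is the positive control.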
Experiment [5] can be described thus: Cell Viability - LYMP1-002 - Assay at 40 hr (AID 994). Note: nearly all actives have a fitted effect of over 60% in size. Note: potency is the fitted concentration of half-maximal effect. The essentials: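 Viability in the human lymphoblastoid line was measured as intracellular ATP via CellTiter-Glo after 40 hr compound exposure. Tetraoctylammonium bromide served as positive control.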
The nature of experiment [6]: Cell Viability - LYMP2-006 (AID 978).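 Note: cells exposed to compound for 24 hours; % is set by controls: 0 for no effect and ±100 for the full control effect; nearly all actives have a fitted effect of over 60% in size.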 In outline:
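qHTS, 1536-well; 2500 cells/well, 5 hr 37 C; cpd 24 hr 37 C; CellTiter-Glo 30 min RT; luminescence. Tetraoctylammonium bromide pos. ctrl. AC50 via Hill eqn.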

Experiment [7] concerns the target Alpha-galactosidase A (Homo sapiens) (UniProt P06280). The experiment can be described thus: Counterscreen for Glucocerebrosidase Inhibitors: qHTS Assay for Human alpha-Galactosidase at pH 4.5 (AID 992). Note: 0% is about no effect. In outline: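 Quantitative HTS: compounds tested from 0.7 nM up to 77 uM against 2 nM enzyme with 80 uM 4-MU alpha-D-galactopyranoside. The 20 min room-temperature reaction is stopped with 1M NaOH/1M glycine, pH 10.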

The target in experiment [8] is alpha-glucosidase (Oryza sativa, rice) (UniProt Q653V4). The experiment can be described thus: Counterscreen for Glucocerebrosidase Inhibitors: qHTS Assay for Rice alpha-Glucosidase at pH 5.0 (AID 997).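 Note: 0% = full activity with enzyme and -100% = basal without enzyme.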 The essentials:
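Rice alpha-glucosidase (4 nM final) with 400 uM 4-methylumbelliferyl-alpha-D-glucopyranoside in citrate buffer pH 5.0, 20 min at room temperature, stopped at pH 10; fluorescence 365/440 nm, compounds 0.7 nM–77 uM, AC50 from Hill fits.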

Experiment [9] concerns the target DNA repair nuclease/redox regulator APEX1 (Homo sapiens) (UniProt P27695). The experiment can be described thus: qHTS Validation Assay for Inhibitors of the Human Apurinic/apyrimidinic Endonuclease 1 (APE1) (AID 1705;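 note: TAMRA fluorescence gain over two minutes as APE1 cuts a quenched THF abasic duplex; % is set by controls: 0 for no effect and ±100 for the full control effect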). In outline:
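Read-out: TAMRA fluorescence (525 nm ex, 598 nm em) from cleavage of a quenched THF abasic-site duplex, 50 nM final; activity taken as intensity change between third and first of three reads 60 s apart.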

The nature of experiment [10]: Cell Viability - LYMP2-017 (AID 972).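 Note: cells exposed to compound for 24 hours at 37 °C; % is set by controls: 0 for no effect and ±100 for the full control effect; nearly all actives have a fitted effect of over 55% in size.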 The essentials: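 Steps: plate 2500 lymphoblastoid cells per well; incubate 5 hr at 37 C; add compound across a concentration series and incubate 24 hr at 37 C; add CellTiter-Glo and read luminescence after 30 min at room temperature; fit Hill curves for AC50.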
Experiment [11] in a line: Cell Viability - LYMP2-021 (AID 974).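 Note: compound exposure lasts 24 hours at 37 °C; % is set by controls: 0 for no effect and ±100 for the full control effect; nearly all actives have a fitted effect of over 55% in size.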 In outline: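 Concentration-response cytotoxicity in a human lymphoblastoid line: 24 hr treatment at 37 C in complete culture medium, tetraoctylammonium bromide as positive control, luminescent ATP quantitation as viability measure.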
Experiment [12] can be described thus: Cell Viability - LYMP2-008 (AID 980).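 Note: cells exposed to compound for 24 h at 37 °C; % is set by controls: 0 for no effect and ±100 for the full control effect; nearly all actives have a fitted effect of over 60% in size.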 The essentials:
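Acute cytotoxicity is scored as concentration-dependent loss of cellular ATP in a human lymphoblastoid line after 24 hr treatment at 37 C. ATP is quantified by luciferase luminescence.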

Experiment [13] in a line: Cell Viability - LYMP2-012 (AID 982).
Experiment [14] is described as follows: Cell Viability - LYMP2-014 (AID 983).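 Note: cells exposed to compound for 24 h at 37 °C; plate controls were DMSO only for no effect and 92 µM tetraoctylammonium bromide for full effect; nearly all actives have a fitted effect of over 50% in size.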 The essentials: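 Decrease in intracellular ATP after 24 hr treatment at 37 C, measured by luciferase luminescence, indicated cytotoxicity. Concentration-response data were fitted with the standard Hill equation to give AC50.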
Experiment [15] can be described thus: Cell Viability - LYMP2-016 (AID 984). The essentials: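 qHTS, 1536-well: 2500 LYMP2-016 cells/well, 5 hr 37 C, compound added, 24 hr 37 C, CellTiter-Glo 30 min RT, luminescence. Tetraoctylammonium bromide positive control. AC50 via Hill fit.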
Experiment [16] can be described thus: Cell Viability - LYMP2-018 (AID 985).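 Note: compound exposure lasted 24 hr at 37 °C; plate controls were DMSO only for no effect and tetraoctylammonium bromide at 92 µM for full effect; nearly all actives have a fitted effect of over 50% in size.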 In outline: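 Acute cytotoxicity is scored as a concentration-dependent drop in intracellular ATP after 24 hr exposure of the lymphoblastoid line in complete culture medium, measured by luciferase luminescence. Potency is expressed as AC50 from Hill modelling.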
Experiment [17] can be described thus: Cell Viability - LYMP2-020 (AID 986). In outline:
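Acute cytotoxicity in a human lymphoblastoid line is scored as a concentration-dependent fall in cellular ATP after 24 hr at 37 C in complete medium. The positive control is tetraoctylammonium bromide, and potency is given as Hill-fit AC50.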

The nature of experiment [18]: Cell Viability - LYMP2-026 (AID 989).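 Note: cells exposed to compound for 24 h at 37 °C; % is set by controls: 0 for no effect and ±100 for the full control effect; nearly all actives have a fitted effect of over 50% in size.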 The essentials: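 Concentration-dependent loss of intracellular ATP in human lymphoblastoid cells after 24 hr at 37 C, quantified by luciferase luminescence. AC50 derived from standard Hill equation.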
Experiment [19] in a line: Cell Viability - LYMP1-002 - Assay at 24 hr (AID 993). Note: % is set by controls: 0 for no effect and ±100 for the full control effect. In outline: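 qHTS, LYMP1-002 lymphoblastoid, 24 h cpd, 37 C, CellTiter-Glo ATP luminescence; AC50 via Hill eq.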
Setting [20] is: measured here: cell count channel max response.
Setting [21] is: measured here: lipid channel max response.

Chain of Alpha-galactosidase A (Homo sapiens) (P06280 whole entry, looked up): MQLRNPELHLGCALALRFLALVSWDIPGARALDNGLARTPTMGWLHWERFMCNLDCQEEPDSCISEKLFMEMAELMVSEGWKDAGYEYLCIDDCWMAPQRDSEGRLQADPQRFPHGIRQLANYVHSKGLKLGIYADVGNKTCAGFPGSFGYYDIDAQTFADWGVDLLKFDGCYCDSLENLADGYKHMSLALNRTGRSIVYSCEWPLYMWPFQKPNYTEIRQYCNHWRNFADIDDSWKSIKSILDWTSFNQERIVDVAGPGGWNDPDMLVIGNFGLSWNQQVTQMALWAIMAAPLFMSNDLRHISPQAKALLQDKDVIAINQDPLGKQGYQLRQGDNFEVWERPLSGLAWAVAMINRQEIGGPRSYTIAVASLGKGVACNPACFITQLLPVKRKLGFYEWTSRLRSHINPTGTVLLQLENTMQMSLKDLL
Chain of DNA repair nuclease/redox regulator APEX1 (Homo sapiens) (P27695 whole entry, looked up): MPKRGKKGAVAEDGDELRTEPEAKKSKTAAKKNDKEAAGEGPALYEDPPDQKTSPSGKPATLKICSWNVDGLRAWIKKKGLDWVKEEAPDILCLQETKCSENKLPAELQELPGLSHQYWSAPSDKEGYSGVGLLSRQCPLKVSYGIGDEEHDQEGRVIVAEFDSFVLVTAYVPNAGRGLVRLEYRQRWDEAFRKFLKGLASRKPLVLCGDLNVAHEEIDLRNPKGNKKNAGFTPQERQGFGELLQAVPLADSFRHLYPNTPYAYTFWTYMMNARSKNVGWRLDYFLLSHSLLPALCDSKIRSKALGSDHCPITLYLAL

With `Clc1ccccc1CN1CCc2sccc2C1`, the activity change, negative = inhibition in experiment [1] (at 25.7 µM (top of the series)) was -0.65% (inactive). Also, the max response in experiment [1] (setting [20]) is -21%; in [1] (setting [21]), -18.8%.
Consider `N=C(N)c1ccc(OCCCCCOc2ccc(C(=N)N)cc2)cc1`, for which the Potency entry in [2] and in experiment [3] was “inactive” throughout. The Potency was 39.8 µM (active) in experiment [4] and 50.1 µM (active) in experiment [5]. Besides, the activity change, negative = inhibition is -3.38% (inactive) in experiment [1] (at 25.7 µM (top of the series)) and 3.95% (inactive) in experiment [1] (at 57.5 µM (top of the series)). Moreover, the max response is 3.1% and 6.27% in experiment [1] (setting [20]); -0.0009% and 12.3% in [1] (setting [21]).
In the case of `CC(=O)[C@H]1CC[C@H]2[C@@H]3CCC4=CC(=O)CC[C@]4(C)[C@H]3CC[C@]12C`, the Potency entry in experiment [6] is “inactive”. Further, the compound was called inactive in experiment [7], in [8] and in experiment [9]. In addition, the activity change, negative = inhibition in experiment [1] (at 57.5 µM (top of the series)) is 1.11% (inactive). The max response in experiment [1] (setting [20]) was -15.2%; in experiment [1] (setting [21]), -13.1%.
In the case of `CCOC(=O)c1ccc(OC(=O)CCCCCN=C(N)N)cc1`, the activity change, negative = inhibition in [1] (at 25.7 µM (top of the series)) was 1.48% (inactive). The max response in experiment [1] (setting [20]) was -14.4%; in experiment [1] (setting [21]), -13.1%.
`N[C@@H](Cc1ccc(O)c(O)c1)C(=O)O`: the call in [7] and in [8] was inactive. Besides, in [1] (at 25.7 µM (top of the series)), the activity change, negative = inhibition was -1.67% (inactive). The max response in [1] (setting [20]) is -2.41%; in [1] (setting [21]), -4.9%.
In the case of `Nc1ccc(S(=O)(=O)Nc2ccccn2)cc1`, the activity change, negative = inhibition was -0.611% (inactive) in [1] (at 25.7 µM (top of the series)) and 8.46% (inactive) in experiment [1] (at 57.5 µM (top of the series)). For the same compound, the max response was -5.02% and 31.9% in [1] (setting [20]); -4.54% and 46.5% in experiment [1] (setting [21]).
As to `Cc1ccc(S(=O)(=O)N[C@@H](Cc2ccccc2)C(=O)CCl)cc1`, the compound was classed as inactive in experiment [7], in experiment [8] and in experiment [9].
As to `Cc1ccnc2c1NC(=O)c1cccnc1N2C1CC1`, the Potency result in [10], in experiment [11], in experiment [2], in [3], in [6] and in experiment [12] was “inactive” in each case. Further, the Potency result in experiment [4], in experiment [13], in experiment [14], in experiment [15], in experiment [16] and in [17] was “inactive” in each case. Besides, the Potency entry in experiment [18], in experiment [19] and in experiment [5] was “inactive” each time.
In the case of `Cc1cccc(Nc2ccncc2S(=O)(=O)NC(=O)NC(C)C)c1`, the activity change, negative = inhibition was -1.07% (inactive) in experiment [1] (at 25.7 µM (top of the series)) and 6.92% (inactive) in experiment [1] (at 57.5 µM (top of the series)). The max response was -3.68% and 16.7% in experiment [1] (setting [20]); -4.97% and 28.2% in experiment [1] (setting [21]).
For `Cc1cc(NS(=O)(=O)c2ccc(N)cc2)no1`, the Potency result in [10], in [11], in experiment [2], in experiment [3], in [6] and in experiment [12] was “inactive” in each case. The Potency result in [4], in [13], in experiment [14], in [15], in [16] and in [17] was “inactive” throughout. The Potency result in experiment [18], in [19] and in experiment [5] was “inactive” in each case. Also, the activity change, negative = inhibition in [1] (at 25.7 µM (top of the series)) is 0.06% (inactive); in experiment [1] (at 57.5 µM (top of the series)), 10.1% (inactive). The max response in experiment [1] (setting [20]) was 8.41% and 20.8%; in experiment [1] (setting [21]), 8.63% and 34.6%.
For the compound `Cc1noc(NS(=O)(=O)c2ccc(N)cc2)c1C`, the Potency entry in experiment [10], in experiment [11], in experiment [2], in experiment [3], in experiment [6] and in [12] was “inactive” each time. The Potency entry in experiment [4], in [13], in experiment [14], in [15], in [16] and in [17] was “inactive” each time. The Potency entry in experiment [18], in [19] and in experiment [5] was “inactive” in each case.
